A number with no mark means an inactive call. Active and inactive are the calls of the source.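 Rule for the calls: active = at least 20% inhibition of 6-phosphogluconate dehydrogenase activity; inactive = the rest.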
Each compound was assayed against 6-phosphogluconate dehydrogenase, decarboxylating (Homo sapiens) (UniProt P52209) (assay: inhibition of human phosphogluconate dehydrogenase – biochemical, recombinant enzyme, NADPH absorbance, primary screen (AID 1159550)). Conditions: recombinant 6PGD, NADPH absorbance 341 nm; at 10 µM; active compounds read high.
Sequence of 6-phosphogluconate dehydrogenase, decarboxylating (Homo sapiens) (P52209 whole entry, looked up): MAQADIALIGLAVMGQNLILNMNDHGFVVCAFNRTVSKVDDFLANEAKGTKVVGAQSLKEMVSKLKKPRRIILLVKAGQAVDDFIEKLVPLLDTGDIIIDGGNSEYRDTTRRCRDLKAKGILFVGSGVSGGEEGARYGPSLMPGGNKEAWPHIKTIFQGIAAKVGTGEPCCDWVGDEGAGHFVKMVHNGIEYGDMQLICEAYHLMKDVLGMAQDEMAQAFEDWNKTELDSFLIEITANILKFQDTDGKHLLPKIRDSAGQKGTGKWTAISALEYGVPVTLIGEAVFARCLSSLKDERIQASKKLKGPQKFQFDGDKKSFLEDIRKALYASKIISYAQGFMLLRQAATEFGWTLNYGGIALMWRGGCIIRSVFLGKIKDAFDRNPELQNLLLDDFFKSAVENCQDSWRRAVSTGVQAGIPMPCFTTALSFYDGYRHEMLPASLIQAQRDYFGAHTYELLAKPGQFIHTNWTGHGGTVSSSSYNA

Row | Structure (SMILES) | inhibition
1 | CC(=O)OC1CC2C(C)(C)C(=O)C=CC2(C)C2CCC3(C)C(c4ccoc4)OC(=O)C4OC43C12C (centres undefined) | -18.7%
2 | C=C1C(C2(C)C(OC(C)=O)CC(=O)OC(C)(COC(C)=O)C2CC(=O)OC)C(OC=O)C(OC(=O)C(O)C(C)CC)C2(C)C(c3ccoc3)CC(=O)C12O (centres undefined) | 7.27%
3 | CC(C)CCCC(C)C1CCC2C3CC(=O)[C@H]4CC(O)CCC4(C)C3CCC12C (some centres undefined) | -4.09%
4 | CC(C)(O)[C@@H]1Cc2cc3ccc(=O)oc3cc2O1 | -0.979%
5 | COc1ccc2c(c1)CC[C@@H]1[C@@H]2CC[C@]2(C)[C@@H](O)[C@H](O)C[C@@H]12 | 5.45%
6 | NC(=O)c1cc[n+](CC2=C(C(=O)O)N3C(=O)[C@H](NC(=O)C(c4ccccc4)S(=O)(=O)[O-])[C@@H]3SC2)cc1 (some centres undefined) | -12%
7 | Cc1ccc(C(C)C)c(O)c1C(=O)O | 7.11%
8 | CC(=O)Oc1ccc2c(c1C(C)C)CCC1C(C)(C)CCCC21C (centres undefined) | 2.45%
9 | C[C@@H]1[C@H]2[C@H](O[C@@H]3O[C@H](CO)[C@@H](O)[C@H](O)[C@H]3O)OC=C(C(=O)O)[C@H]2C[C@@H]1O | 16.7%
10 | CC(C)c1c(O)ccc2c1CCC1[C@@](C)(C(=O)O)CCC[C@]21C (some centres undefined) | 17.5%
11 | CCCCCCCCCCCCC(C(=O)O)C(C)C(=O)O (centres undefined) | -10.3%
12 | C=CC(C)(O)CCC=C(C)C (centres undefined) | -3.42%
13 | Cc1cc(=O)c2c(O)c3c(cc2o1)OCC(C)CC3 (centres undefined) | 4.57%
14 | O=C(Oc1cc(OC(=O)c2ccccc2)c2c(c1)O[C@H](c1ccc(OC(=O)c3ccccc3)c(OC(=O)c3ccccc3)c1)[C@@H](OC(=O)c1ccccc1)C2)c1ccccc1 | -9.47%
15 | COc1ccccc1-c1cc(=O)c2cccc(OC)c2o1 | 4.44%
16 | O=c1c(O)cc([C@H]2Oc3cc(O)cc(O)c3C[C@H]2O)cc2c([C@H]3Oc4cc(O)cc(O)c4C[C@H]3O)cc(O)c(O)c12 | 31.2% (active)
17 | COc1ccc(-c2cc(=O)c3c(O)cc(O[C@H]4O[C@H](CO[C@@H]5O[C@@H](C)[C@H](O)[C@@H](O)[C@H]5O)[C@@H](O)[C@H](O)[C@H]4O)cc3o2)cc1 | 17.5%

Row | Structure (SMILES) | inhibition
18 | CC(=O)O[C@@H]1CC2C(C)(C)[C@H](O)C[C@H](O)[C@]2(C)C2CC[C@@]3(C)C(=CC(=O)O[C@H]3c3ccoc3)[C@@]21C (some centres undefined) | 13.2%
19 | C[C@]12CC[C@@H]3c4ccc(OC(=O)CCC(=O)O)cc4CC[C@H]3[C@@H]1CCC2=O | 5.64%
20 | COc1ccc(C2COc3cc(O)ccc3C2)c(OC)c1O (centres undefined) | 1.81%
21 | COC(=O)CCC(=O)O[C@H]1CCC2(C)C(CCC3C2C(=O)[C@@H](O)C2(C)C3CC3OC4(CCC(C)CO4)C(C)C32)C1 (some centres undefined) | 4.65%
22 | CC(=O)O[C@H]1CCC2(C)C(=CCC3C2CCC2(C)C3CC3OC4(CCC(C)CO4)C(C)C32)C1 (some centres undefined) | -0.838%
23 | C=C1C(C)(C)[C@@]2(Cl)C(Cl)[C@]1(Cl)C(Cl)(Cl)C2(Cl)Cl (some centres undefined) | 6.23%
24 | O=C/C=C/c1ccc(O)cc1 | 1.58%
25 | Nc1nc2ncc(C(=O)O)nc2c(=O)[nH]1 | 13.3%
26 | CS(C)(=O)=O | 0.728%
27 | Nc1nc2[nH]c(=O)c(=O)[nH]c2c(=O)[nH]1 | 13.8%
28 | COC(=O)C[C@H]1C(C)(C)C(=O)[C@@H]2CC3=C4CC(OC)O[C@@H](c5ccoc5)[C@]4(C)CCC3[C@@]1(C)C2=O (some centres undefined) | -2.67%
29 | C=C[C@@H](C1=CC(=O)C(OC)=CC1=O)c1ccccc1 | -0.743%
30 | CC(=O)O[C@H]1CC2C(C)(C)[C@H](OC(C)=O)C=C[C@@]2(C)C2CC[C@@]3(C)C(=CC(=O)O[C@@H]3c3ccoc3)[C@]21C (some centres undefined) | 0.19%
31 | NC1(C(=O)O)CCC1 | 2.05%
32 | CC(C)CCC[C@@H](C)[C@H]1CC[C@H]2[C@@H]3CC[C@@H]4C[C@H](O)CC[C@]4(C)[C@H]3CC[C@]12C | -3.72%
33 | CCC(=O)OCC(=O)[C@@]1(OC(=O)CC)[C@@H](C)CC2C3CCC4=CC(=O)C=C[C@]4(C)[C@@]3(F)C(O)C[C@@]21C (some centres undefined) | -9.91%
34 | CC(C)[C@@H](C)/C=C/[C@@H](C)[C@H]1CC[C@H]2C3=CCC4CC(=O)CC[C@]4(C)[C@H]3CC[C@]12C (some centres undefined) | 2.32%
